Results as given in PubChem BioAssay (NCATS).
Inconclusive results are not listed. The source made the active and inactive calls. Unless noted, calls follow the shape of the full dose curve.

How the values were obtained:
[1] = Cell Viability - BJ (AID 421); conditions: BJ fibroblast viability, qHTS;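 also: potency is read from the fitted curve at half-maximal effect; cells exposed to compound for 40 hours at 37 °C before readout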
In short: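 Cytotoxicity in human BJ foreskin fibroblasts is scored as loss of cellular ATP after a 40-hour exposure, measured by luciferase luminescence. Controls are DMSO and 100 uM tamoxifen.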

[2] = Cell Viability - Jurkat (AID 426;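 active = dose-dependent loss of cell ATP signal giving a full or clear fitted curve, ranked by lower potency value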;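 also: potency is read from the fitted curve at half-maximal effect; cells exposed to compound for 40 hours at 37 °C before ATP read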); conditions: qHTS
In short: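 Seed 5000 Jurkat E6-1 cells/well; add compound; incubate 40 hr at 37 °C; add CellTiter-Glo; wait 20 min at room temperature; read luminescence. Fit concentration-response with Hill equation for AC50.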

[3] = Cell Viability - Hek293 (AID 427;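 active = compounds whose dose-response curve shows a full or clear partial loss of cell viability, called from curve shape rather than a numeric limit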;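 also: potency is read from the fitted curve at half-maximal effect; cells exposed to compound for 40 hours at 37 °C before reading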); conditions: qHTS
In short: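 qHTS, human embryonic kidney (adenovirus-transformed) cells; 40 hr cpd, 37 °C; CellTiter-Glo ATP luminescence. Norm: DMSO = 0, 100 uM tamoxifen = 100% inhibition. Hill-fit AC50.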

[4] = Cell Viability - HepG2 (AID 433); conditions: qHTS;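 also: potency is read from the fitted curve at half-maximal effect; cells exposed to compound for 40 hours; potency for ATP loss meaning cytotoxicity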
In short: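 HepG2 cells, 1500 per well, treated 40 hr at 37 °C in complete medium; viability from intracellular ATP by CellTiter-Glo luminescence. Normalized to DMSO and 100 uM tamoxifen; AC50 from Hill fit of qHTS concentration-response.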

[5] = Cell Viability - MRC5 (AID 434); conditions: MRC5 lung fibroblast viability, qHTS;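 also: potency is read from the fitted curve at half-maximal effect; cells exposed to compound for 40 hours at 37 °C; potency reflects cytotoxicity seen as loss of intracellular ATP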
In short: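 qHTS cytotoxicity in human lung fibroblast MRC5 cells; 40 hr treatment, 37 °C; cellular ATP by luciferase luminescence; DMSO = 0%, 100 uM tamoxifen = 100% inhibition; Hill-fit AC50.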

[6] = Cell Viability - SK-N-SH (AID 435); conditions: SK-N-SH neuroblastoma cell viability qHTS;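 also: potency is read from the fitted curve at half-maximal effect; compound exposure lasted 40 h at 37 °C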
In short: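 SK-N-SH neuroblastoma cells (1500/well) treated 40 h at 37 °C in complete medium; viability read as cellular ATP by CellTiter-Glo luminescence. Normalized to DMSO and 100 uM tamoxifen; AC50 from Hill fits of qHTS concentration-response.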

[7] = target: Mitogen-activated protein kinase 10 (Mus musculus) (UniProt Q61831); assay: JNK3 AlphaScreen Assay (AID 530; active = well fitted curve in either direction with a large enough effect, not every such curve was filed as active;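 also: kinase came from lysate of stimulated human HepG2 cells; signal reports phosphorylation of biotinylated GST-cJun 1-79 at Ser73 with 10 µM ATP; % is scaled to controls: 0 for no effect and ±100 for the full control effect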); conditions: JNK3 lysate, c-Jun phosphorylation; series mostly up to 57.1 µM
In short: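 Room-temperature AlphaScreen kinase assay; pre-activated HepG2 lysate as JNK3 source, biotin-GST-cJun(1-79) substrate, 10 uM ATP, compound 15 min preincubation.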

[8] = Cell Viability - N2a (AID 540; active = well fitted curve in the direction sought with a large enough effect; an effect the other way counts as inactive or inconclusive;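 also: cells exposed to compound for 40 h at 37 °C; plate controls were DMSO alone for no effect and tamoxifen control for full effect; nearly all actives have a fitted effect of over 45% in size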); conditions: N2a mouse neuroblastoma cell viability; activity change, negative = cytotoxicity: at 92.2 µM (top of the series)
In short: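 First, 1500 N2a cells per well incubate 5 hr at 37 °C; next, compounds are added and incubated 40 hr at 37 °C; finally CellTiter-Glo is added and luminescence read after 20 min, with AC50 derived by Hill modeling.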

[9] = Cell Viability - HUV-EC-C (AID 542; active = well fitted curve in the direction sought with a large enough effect; an effect the other way counts as inactive or inconclusive;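 also: cells exposed to compound for 40 hours; % is scaled to controls: 0 for no effect and ±100 for the full control effect; nearly all actives have a fitted effect of over 35% in size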); conditions: HUV-EC-C endothelial cell viability, qHTS; series mostly up to 92.2 µM
In short: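 Decrease in cellular ATP, quantified by luciferase luminescence, reflects toxicity in normal human vascular endothelial HUV-EC-C cells given compound for 40 hr in complete culture medium. Values are AC50s from concentration-response curves.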

[10] = Cell Viability - NIH 3T3 (AID 541; active = well fitted curve in the direction sought with a large enough effect; an effect the other way counts as inactive or inconclusive;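 also: cells exposed to compound for 40 hours; plate controls were DMSO alone for no effect and tamoxifen positive control for full effect; nearly all actives have a fitted effect of over 25% in size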); conditions: NIH 3T3 cell viability, qHTS; activity change, negative = cytotoxicity: at 92.2 µM (top of the series)
In short: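 AC50 values reflect concentration-dependent loss of intracellular ATP in NIH 3T3 cells after 40 hr treatment in complete culture medium, quantified by luciferase-based luminescence.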

CC/C=C1/OC(=O)c2ccccc21
inactive: Potency [1] > 92 µM | Potency [2] > 92 µM | Potency [3] > 92 µM | Potency [4] > 92 µM | Potency [5] > 92 µM | Potency [6] > 92 µM | outcome [7] | activity change, negative = cytotoxicity [8] 3.1% | Potency [9]

C=CCn1c(=O)n(CC=C)c(=O)n(CC=C)c1=O
inactive: Potency [1] > 92 µM | Potency [2] > 92 µM | Potency [3] > 92 µM | Potency [4] > 92 µM | Potency [5] > 92 µM | Potency [6] > 92 µM | activity change, negative = cytotoxicity [8] 0.0467% | Potency [10] | Potency [9]

C=Cc1ccccc1C=C
inactive: Potency [1] > 92 µM | Potency [2] > 92 µM | Potency [3] > 92 µM | Potency [4] > 92 µM | Potency [5] > 92 µM | Potency [6] > 92 µM | outcome [7] | activity change, negative = cytotoxicity [8] 7.3% | Potency [9]

COc1ccc(N=[N+]([O-])c2ccc(OC)cc2)cc1
inactive: Potency [1] > 92 µM | Potency [2] > 92 µM | Potency [3] > 92 µM | Potency [4] > 92 µM | Potency [5] > 92 µM | Potency [6] > 92 µM | outcome [7] | activity change, negative = cytotoxicity [8] -19% | Potency [9]

OCCO
inactive: Potency [1] > 92 µM | Potency [2] > 92 µM | Potency [3] > 92 µM | Potency [4] > 92 µM | Potency [5] > 92 µM | Potency [6] > 92 µM | outcome [7] | activity change, negative = cytotoxicity [8] -12.9% | Potency [9]

c1ccc2n[nH]nc2c1
inactive: Potency [1] > 92 µM | Potency [2] > 92 µM | Potency [3] > 92 µM | Potency [4] > 92 µM | Potency [5] > 92 µM | Potency [6] > 92 µM | outcome [7] | activity change, negative = cytotoxicity [8] -2.18% | Potency [9]

COc1ccc(N)c(OC)c1
inactive: Potency [1] > 92 µM | Potency [2] > 92 µM | Potency [3] > 92 µM | Potency [4] > 92 µM | Potency [5] > 92 µM | Potency [6] > 92 µM | outcome [7] | activity change, negative = cytotoxicity [8] -1.93% | Potency [9]

Cc1ccc2ccccc2c1[N+](=O)[O-]
inactive: Potency [1] > 92 µM | Potency [2] > 92 µM | Potency [3] > 92 µM | Potency [4] > 92 µM | Potency [5] > 92 µM | Potency [6] > 92 µM | outcome [7] | activity change, negative = cytotoxicity [8] -10.2% | Potency [9]

CC(C)(C)OCC1CO1 (stereo unspecified)
inactive: Potency [1] > 92 µM | Potency [2] > 92 µM | Potency [3] > 92 µM | Potency [4] > 92 µM | Potency [5] > 92 µM | Potency [6] > 92 µM | outcome [7] | activity change, negative = cytotoxicity [8] 3.76% | Potency [9]

CCCCOCCOCCOCCCC
inactive: Potency [1] > 92 µM | Potency [2] > 92 µM | Potency [3] > 92 µM | Potency [4] > 92 µM | Potency [5] > 92 µM | Potency [6] > 92 µM | activity change, negative = cytotoxicity [8] 3.3% | Potency [10] | Potency [9]

Nc1cccc2c(=O)[nH][nH]c(=O)c12
inactive: Potency [1] > 92 µM | Potency [2] > 92 µM | Potency [3] > 92 µM | Potency [4] > 92 µM | Potency [5] > 92 µM | Potency [6] > 92 µM | outcome [7] | activity change, negative = cytotoxicity [8] 9.7% | Potency [9]

CCOc1cccc(N)c1
inactive: Potency [1] > 92 µM | Potency [2] > 92 µM | Potency [3] > 92 µM | Potency [4] > 92 µM | Potency [5] > 92 µM | Potency [6] > 92 µM | outcome [7] | activity change, negative = cytotoxicity [8] 4.96% | Potency [9]

CC/C=C/C#N
inactive: Potency [1] > 92 µM | Potency [2] > 92 µM | Potency [3] > 92 µM | Potency [4] > 92 µM | Potency [5] > 92 µM | Potency [6] > 92 µM | activity change, negative = cytotoxicity [8] -7.86% | Potency [10] | Potency [9]

CC(C)=CCC/C(C)=C/C=O
inactive: Potency [1] > 92 µM | Potency [2] > 92 µM | Potency [3] > 92 µM | Potency [4] > 92 µM | Potency [5] > 92 µM | Potency [6] > 92 µM | outcome [7] | activity change, negative = cytotoxicity [8] -7.95% | Potency [9]

Cc1ccc(C)c(N)c1
inactive: Potency [1] > 92 µM | Potency [2] > 92 µM | Potency [3] > 92 µM | Potency [4] > 92 µM | Potency [5] > 92 µM | Potency [6] > 92 µM | outcome [7] | activity change, negative = cytotoxicity [8] -15.8% | Potency [9]

Cc1cc(C2(c3cc(C)c(O)cc3C)OS(=O)(=O)c3ccccc32)c(C)cc1O
inactive: Potency [1] > 92 µM | Potency [2] > 92 µM | Potency [3] > 92 µM | Potency [4] > 92 µM | Potency [5] > 92 µM | Potency [6] > 92 µM | activity change, negative = cytotoxicity [8] -2.09% | Potency [10]

c1ccc2c(c1)Oc1ccccc1S2
inactive: Potency [1] > 92 µM | Potency [2] > 92 µM | Potency [3] > 92 µM | Potency [4] > 92 µM | Potency [5] > 92 µM | Potency [6] > 92 µM | activity change, negative = cytotoxicity [8] -9.06% | Potency [10] | Potency [9]

C=CC(=O)NC(C)C
inactive: Potency [1] > 92 µM | Potency [2] > 92 µM | Potency [3] > 92 µM | Potency [4] > 92 µM | Potency [5] > 92 µM | Potency [6] > 92 µM | outcome [7] | activity change, negative = cytotoxicity [8] 4.17% | Potency [9]
